Rows were chosen to be rich in hits. Some 3.7% of all compounds tested hit in one or more screens of this group.
BoNT-F LC inh = BoNT/F light chain protease inhibitors, primary screen, biochemical, flow cytometry, MLPCN library. inhibition, % at 10 µM. Botulinum neurotoxin type F light chain protease (Clostridium botulinum). AID 588497, 2011. hit rate 0.22% among 360,000. Multiplex microsphere protease cleavage assay; in the data active = inhibition above about 35%, passing the limit was not always enough; inconclusive = no clear call, values can overlap the other calls
Bead autofluor = flagged as autofluorescent in microsphere protease counterscreen; hit rate 3.1% among 360,000; fluorescence intensity (test concentration not listed); AID 624483; compound autofluorescence counterscreen, microsphere flow cytometry; active compounds read high; in the data active = fluorescence intensity above about 16000; inconclusive = no clear call, values can overlap the other calls
Anthrax LF inh2 = Bacillus anthracis LF protease inhibitors, primary screen, biochemical, multiplex microsphere, MLPCN library. AID 588501, 2011. multiplex microsphere protease cleavage assay. inhibition, % at 10 µM. hit rate 0.12% among 360,000
BoNT A protease = BoNT/A light chain protease inhibitors, primary screen, biochemical, flow cytometry, MLPCN library; Botulinum neurotoxin type A light chain protease (Clostridium botulinum A str. ATCC 3502); multiplex microsphere protease substrate cleavage; inhibition, % at 10 µM; hit rate 0.17% among 360,000; AID 588499, 2011
MazEF act = activators of E. coli MazEF toxin-antitoxin RNase, primary screen, biochemical, fluorescence, uHTS; Endoribonuclease toxin MazF (Escherichia coli (strain K12)), P0AE70; FAM/BHQ RNA-DNA oligo cleavage fluorescence, 5 h; activation, % at 20 µM; hit rate 0.32% among 350,000; AID 504720, 2011; in the data active = activation above about 50%
Target sequence (P0AE70 whole entry, looked up): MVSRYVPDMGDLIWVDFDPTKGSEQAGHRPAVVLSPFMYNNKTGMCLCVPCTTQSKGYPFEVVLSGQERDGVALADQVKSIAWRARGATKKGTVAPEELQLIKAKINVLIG
Large screens that a line does not name were inactive. Rule as the data show it, unless noted: active = inhibition above about 30%; inconclusive = no clear call, values can overlap the other calls; inactive = below that.

O=C(Nc1ccc(Cl)cc1)c1csc(-c2ccccc2)n1	Bead autofluor 16593
CCOC(=O)/C(=C/c1c[nH]c2ccccc12)NC(C)=O	Bead autofluor 19612
C[C@H]1CN([C@@H](C)CO)C(=O)c2cc(Br)cnc2O[C@@H]1CN(C)S(=O)(=O)c1ccccc1	none
Cc1c(OCC(=O)OC(C)(C)C)ccc2c3c(c(=O)oc12)CCC3	none
Cc1oc(C(=O)O)cc1COc1ccc2c3c(c(=O)oc2c1C)CCC3	Bead autofluor 16185
CC(C)(C)c1ccc(S(=O)(=O)NCc2ccc(C(=O)NCC3CCCO3)cc2)cc1 (stereo unspecified)	none
O=S1(=O)CCN(CCc2c[nH]c3ccccc23)CC1	none
C(=C\c1ccccc1)/CN1CCN(c2ncnc3c2oc2ccccc23)CC1	Bead autofluor 17552, BoNT A protease inconclusive
CCOc1ccc(N2CC(=O)N(c3ccc(OCC)cc3)CC2=O)cc1	Bead autofluor 22131
Cc1nnc(SCCc2ccccc2)[nH]c1=O	Bead autofluor 19226, BoNT A protease inconclusive
Cc1cc(=O)[nH]c(S/C=C/c2ccccc2)n1	Bead autofluor 20598
CCc1ccc(N2CSC3=C(C#N)C(c4cccs4)CC(=O)N3C2)cc1 (stereo unspecified)	Bead autofluor 25679
COc1cccc2cc(C(=O)N3CCCCC3C)c(=O)oc12 (stereo unspecified)	none
Cc1cccc(NC(=O)CCSc2ccccn2)c1	none
Brc1ccc([C@H]2CN3CCSC3=N2)cc1	none
Cc1ccc(NC(=O)CSc2nc(NS(=O)(=O)c3ccc(C)cc3)cc(=O)[nH]2)cc1	Bead autofluor 19078, BoNT A protease inconclusive
Cc1ccc(-n2ccnc2SCC(=O)c2c(N)n(C3CC3)c(=O)[nH]c2=O)cc1C	none
CCCCn1c(O)c(C(C)=NCCCN(CC)CC)c(=O)[nH]c1=O	Bead autofluor 23379
O=c1[nH]c(CN2CCCCC2)ccc1O	none
COc1ccc(CCn2c(SCC(=O)Nc3cc(C)on3)nc3ccsc3c2=O)cc1OC	Bead autofluor 19488
Cc1ccc(S(=O)(=O)c2c(N)n(NC(=O)C3CC3)c3nc4ccccc4nc23)cc1	Bead autofluor 16643
COc1ccc(Cn2c(=O)oc3ccccc32)cc1OC	none
c1ccc(-[n+]2nc(Nc3cccc4ccccc34)sc2-c2c3ccccc3cc3ccccc23)cc1	none
CCOC(=O)c1c(-c2ccccc2)nc2ccccn12	Bead autofluor 22802, BoNT A protease inconclusive
CCOC(=O)c1c(C)n(O)c2ccc(Cl)cc2c1=O	Bead autofluor 16178
OCCN1CCN(C(=S)c2ccc(Br)cc2)CC1	Bead autofluor 21663, BoNT A protease inconclusive
CCOC(=O)c1[nH]c(C)c(C(=O)NCCCOC(C)C)c1C	Bead autofluor 21373
O=C1NC[C@@H](CCCCN2C[C@H](Cc3ccc(O)cc3)N(CCC3CCCCC3)C(=O)C2=O)N(CCc2ccc(O)cc2)C1=O	none (no result: MazEF act)
CCOc1c(Cl)cc(CNC(C)(C)CC(C)(C)C)cc1OC	Bead autofluor 21728
Cn1c(SCC(=O)Nc2nc3c(s2)CCCC3)nnc1-c1ccccc1	Bead autofluor 20299
c1ccc(CCCN2CCN(CCOC(c3ccccc3)c3ccccc3)CC2)cc1	none
CCN(CC)C(=O)c1ccc2c(=O)n(CCOC)c(=S)[nH]c2c1	Bead autofluor 20993, BoNT A protease inconclusive
COc1ccc(NC(=O)c2cc(-c3cc(F)ccc3OCC3CCCO3)n[nH]2)c(C)c1 (stereo unspecified)	none (no result: MazEF act)
CCCN(CCC)S(=O)(=O)c1ccc(C(=O)N2CCCc3ccccc32)cc1	Bead autofluor 22837
CCOC(=O)c1ccc(NC(=O)COC)cc1	none
CC(=O)Nc1cccc(C(=O)/C=C/c2ccco2)c1	Bead autofluor 22380, BoNT A protease inconclusive
CC1CC(=O)N(c2ccc(NCc3ccc(Cl)cc3)c([N+](=O)[O-])c2)C1=O (stereo unspecified)	MazEF act 214
CCCCn1c(=NC(=O)c2ccc3c(c2)OCO3)c(C#N)cc2c(=O)n3cccc(C)c3nc21	BoNT-F LC inh 38, Anthrax LF inh2 49, BoNT A protease 63
Cc1cccc(NC(=O)CCSc2nncn2C)c1	Bead autofluor 22260
Cc1cc(C(F)(F)F)nn1CCCNC(=O)c1cnccn1	Bead autofluor 23254, BoNT A protease inconclusive
CCn1c(SCC(=O)Nc2nc(C)cs2)nnc1-c1cccnc1	Bead autofluor 17501
CNC(=O)c1csc(-c2ccc(Cl)cc2)n1	none
COc1ccc(Cc2nnc(SCC(=O)NC(C)c3ccccc3)o2)cc1 (stereo unspecified)	Bead autofluor 22651
O=C(c1ccccc1)c1cc2ccc(O)cc2oc1=O	Bead autofluor 20651
O=c1cc(CSc2nnnn2-c2ccccc2)nc(Nc2ccc(F)cc2)[nH]1	Bead autofluor 23279
Cc1nn(Cc2c(F)c(F)c(F)c(F)c2F)c(C)c1NC(=O)c1cccc(COc2ccccc2Cl)c1	Bead autofluor 20980
CC(=O)c1ccc(OCCCC(=O)N(CCC2=CCCCC2)c2c(N)n(Cc3ccccc3)c(=O)[nH]c2=O)cc1	none
CCCN(CCC)c1nc(N)c(C#N)c(CC#N)c1C#N	MazEF act 133.7
CCc1nc(C)cn1S(=O)(=O)c1ccc2c(c1)OCCO2	none
O=C(NCCN1CCOCC1)c1cc(-c2cccc(O)c2)on1	none
CC(=O)C1=CCC(c2ccc(C)cc2)N(S(=O)(=O)c2ccc(Cl)cc2)C1 (stereo unspecified)	none (no result: MazEF act)
O=C1CCC2c3ccc4ccccc4c3CCN12 (stereo unspecified)	Bead autofluor 20473
COc1ccc(C2=CCC3CCCCN3C2)cc1OC (stereo unspecified)	none
OCCCNc1ncnc2sc3c(c12)CCN(Cc1ccccc1)C3	BoNT-F LC inh inconclusive, BoNT A protease 35
CCOc1ccc(-n2nc3ccc(NC(=O)c4ccc5c(c4)OCCO5)cc3n2)cc1	MazEF act 59
COCCn1c(=O)[nH]c2cc(C(=O)N3CCN(c4ccccc4OC)CC3)ccc2c1=O	none
COc1nnc(-c2ccc(N3CCCCC3)c(NC(=O)C3CCCCC3)c2)c2ccccc12	none
CCCS(=O)(=O)NC(=O)C1(C)CCN(C(=O)c2ccccc2OC(F)(F)F)C1 (stereo unspecified)	none (no result: MazEF act)
Cc1ccc(NC2=NC(c3ccc(C)cc3)n3c(nc(C)cc3=O)N2)cc1 (stereo unspecified)	Bead autofluor 23058
COc1ccc(C)cc1S(=O)(=O)N1c2ccccc2CC1C (stereo unspecified)	Bead autofluor 17618

Bioassay records (PubChem)
